Among the data in PubChem BioAssay (Tox21) are Potency and outcome values, retold here.

Assay [1] in a line: A CellTox Green Cytotoxicity Assay to monitor cytotoxicity in HEK293 cells - 8 hour (AID 1224884). Note: nearly all actives have a fitted effect of over 35% in size. Note: potency is the fitted concentration of half-maximal effect. The gist of the method:
(§1)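 Read-out: fluorescence of a cell-impermeant cyanine dye staining DNA of dead cells, proportional to cytotoxicity. HEK293, 600 cells/well with reagent, compound (23 nL DMSO) added after 5 h; reads at 0, 8, 16, 24, 32, 40 h.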

Assay [2] can be described thus: qHTS RealTime-Glo MT Cell Viability Assay in HepG2 cells - 16 hour (AID 1224885). Note: nearly all actives have a fitted effect of over 50% in size. Note: potency is the fitted concentration of half-maximal effect. Summed up: (§2)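 Viability was tracked continuously by NanoLuc luminescence from prosubstrate reduced by living HepG2 cells, at successive time points over 40 h of compound exposure. Cells with reagent were preincubated 5 h at 37 °C before compound addition.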
Assay [3] can be described thus: qHTS RealTime-Glo MT Cell Viability Assay in HEK293 cells - 24 hour (AID 1224886). Note: nearly all actives have a fitted effect of over 50% in size. Note: potency is the fitted concentration of half-maximal effect. The gist of the method:
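Viability tracked continuously by luminescence as live cells reduce a prosubstrate for NanoLuc; HEK293 cells preincubated 5 h, compound-treated at 37 C, and read at 0, 8, 16, 24, 32 and 40 h.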

A short description of assay [4]: qHTS RealTime-Glo MT Cell Viability Assay in HEK293 cells - 8 hour (AID 1224887). Note: nearly all actives have a fitted effect of over 50% in size. Note: potency is the fitted concentration of half-maximal effect. Summed up: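 Luminescence readout at each listed time point; HEK293, 600 cells/well, RealTime-Glo MT reagent added with cells; compounds pinned (23 nL in DMSO) after 5 h at 37 C; continuous culture at 37 C.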
Assay [5] is described as follows: A CellTox Green Cytotoxicity Assay to monitor cytotoxicity in HEK293 cells - 16 hour (AID 1224888). Note: nearly all actives have a fitted effect of over 35% in size. Note: potency is the fitted concentration of half-maximal effect. The gist of the method:
as §1

Assay [6] can be described thus: qHTS RealTime-Glo MT Cell Viability Assay in HepG2 cells - 0 hour (AID 1224889). Note: nearly all actives have a fitted effect of over 50% in size. Note: potency is the fitted concentration of half-maximal effect. Summed up: as §2
The nature of assay [7]: qHTS assay to identify small molecule antagonists of the estrogen receptor alpha (ER-alpha) signaling pathway using the BG1 cell line in the presence of 0.1 nM 17-beta-estradiol - cell viability counter screen (AID 1259241). Note: nearly all actives have a fitted effect of over 40% in size. Note: potency is the fitted concentration of half-maximal effect. The gist of the method: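 The cell line endogenously expresses full-length ER-alpha and carries four EREs driving luciferase. Cells are cultured 5 days hormone-free, treated 22 hr with compounds and 0.1 nM estradiol, then viability is read by fluorescence.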

The nature of assay [8]: qHTS assay to identify small molecule antagonists of the androgen receptor (AR) signaling pathway using the MDA cell line in the presence of 0.5 nM R1881 - cell viability counter screen (AID 1259242). Note: nearly all actives have a fitted effect of over 45% in size. Note: potency is the fitted concentration of half-maximal effect. The gist of the method: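 Live-cell protease fluorescence, CellTiter-Fluor, 30 min at 37C. Cells: MDA-kb2, 3,000/well, preincubated 5 hr. Compounds plus 0.5 nM R1881 final, 16 hr, 37C, 0% CO2.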

Assay [9] has as its target Androgen receptor (Homo sapiens) (UniProt P10275). Kind of assay: qHTS assay to identify small molecule antagonists of the androgen receptor (AR) signaling pathway using the MDA cell line in the presence of 0.5 nM R1881 (AID 1259243). Note: nearly all actives have a fitted effect of over 50% in size. Note: potency is the fitted concentration of half-maximal effect. The gist of the method: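 MDA-kb2, MMTV-luc (AR/GR elements); 3,000 cells/well; cpd + 0.5 nM R1881 final; 16 hr 37C, 0% CO2; ONE-Glo 30 min RT; luminescence.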

A short description of assay [10]: qHTS assay to identify small molecule HDAC inhibitors (AID 1259364).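 Note: wild-type HCT-116 cells with endogenous class I/II HDAC activity; top concentration of the series differs between compounds; nearly all actives have a fitted effect of over 45% in size.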 Summed up: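 HCT-116 (wild type), 1,500 cells/well, overnight; compound 2 hr 37C 5% CO2; HDAC-Glo I/II reagent 30 min RT; luminescence readout.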
A short description of assay [11]: qHTS assay to identify small molecule HDAC inhibitors - cell viability counter screen (AID 1259365). Summed up:
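Viability readout: CellTiter-Glo luminescence. Wild-type HCT-116 cells, 2hr compound treatment following overnight attachment at 37 C.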

A short description of assay [12]: qHTS assay to identify small molecule agonists of the sonic hedgehog signaling (Shh) pathway - cell viability counter screen (AID 1259366). Note: nearly all actives have a fitted effect of over 50% in size. Note: potency is the fitted concentration of half-maximal effect. The gist of the method:
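Viability measured fluorometrically (CellTiter-Fluor, 1hr, 37C) in 3T3 Gli1-Luc reporter cells after 23hr compound exposure within a 24hr incubation at 37C/5% CO2.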

Assay [13] can be described thus: qHTS assay to identify small molecule antagonists of the sonic hedgehog signaling (Shh) pathway - cell viability counter screen (AID 1259367). Note: nearly all actives have a fitted effect of over 55% in size. Note: potency is the fitted concentration of half-maximal effect. Summed up: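 Viability was read by CellTiter-Fluor fluorescence in the same wells, reagent added 23 hr into compound treatment and incubated 1 hr at 37C. The 3T3 Gli1-Luc reporter cells (2,000/well) received conditioned medium after compound and ran 24 hr.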

A short description of assay [14]: qHTS assay to identify small molecule agonists of the sonic hedgehog signaling (Shh) pathway (AID 1259368; calls by dose curve;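 note: NIH/3T3-derived 3T3Gli1-Luc cells carrying a stable Gli1-driven firefly luciferase reporter; series mostly up to about 92 µM; nearly all actives have a fitted effect of over 15% in size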). Summed up: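 Read-out: firefly luciferase luminescence from a Gli1 response element reporter stably integrated in NIH/3T3-derived 3T3Gli1-Luc cells, measured 30 min at room temperature after reagent addition. Compound exposure lasted 24 hr at 37 C, 5% CO2.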

Assay [15] is described as follows: qHTS assay to identify small molecule antagonists of the sonic hedgehog signaling (Shh) pathway (AID 1259369; calls by dose curve; note: nearly all actives have a fitted effect of over 45% in size; note: potency is the fitted concentration of half-maximal effect). Summed up: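 Luminescence readout: firefly Luc under Gli1 response element in 3T3Gli1-Luc cells (NIH/3T3 clone). Antagonist mode, stimulation by conditioned medium; compound exposure 24hr at 37 C, 5% CO2.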
Assay [16] can be described thus: A CellTox Green Cytotoxicity Assay to monitor cytotoxicity in HepG2 cells - 8 hour (AID 1224890). Note: nearly all actives have a fitted effect of over 45% in size. The gist of the method: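 HepG2, 600 cells/well premixed w/ CellTox Green; 5 h settle, 37 C/5% CO2; pintool cpd add (DMSO); 37 C, 40 h; fluorescence read at 0, 8, 16, 24, 32, 40 h.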
In assay [17] the target is Estrogen receptor beta (Homo sapiens) (UniProt Q92731). Kind of assay: qHTS assay to identify small molecule agonists of the estrogen receptor beta (ER-beta) signaling pathway (AID 1259377; active = well fitted activation curve with a large enough effect in the signal ratio in the repeat runs, not every such curve was filed as active; the % refers to the signal ratio). Summed up:
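A UAS-controlled beta-lactamase reporter in ER-beta-UAS-bla HEK293T cells reports receptor activation. Compounds act for 16 hr at 37C in 2% charcoal-stripped serum, and a FRET substrate is read by fluorescence after 2 hours.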

Assay [18] shares this target. Kind of assay: qHTS assay to identify small molecule antagonists of the estrogen receptor beta (ER-beta) signaling pathway (AID 1259378; active = well fitted inhibition curve with a large enough effect in the signal ratio in the repeat runs, not every such curve was filed as active; the % refers to the signal ratio). Summed up:
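Antagonist mode: compounds added to beta-lactamase reporter HEK293T ER-beta-UAS cells stimulated with E2 (1nM final), 16 hr at 37C. LiveBLAzer B/G FRET substrate, 2 hours room temperature, fluorescence read-out.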

Assay [19] concerns the target Estrogen receptor (Homo sapiens) (UniProt P03372). Kind of assay: qHTS assay to identify small molecule antagonists of the estrogen receptor alpha (ER-alpha) signaling pathway using the BG1 cell line in the presence of 0.1 nM 17-beta-estradiol (AID 1259244). Note: nearly all actives have a fitted effect of over 50% in size. The gist of the method: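 Luminescence after ONE-Glo (30 min, room temperature) measured ERE-luciferase activity in VM7Luc4E2 cells treated 22 h with compound and 0.1 nM final 17beta-estradiol as stimulator.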

Values without a mark were called inactive. Results filed as inconclusive are left out. Active and inactive are the calls of the source. Unless noted, calls come from the whole dose curve; as a rule, active = well fitted curve in the direction sought with a large enough effect in the repeat runs; inconclusive = weak or mixed curves; inactive = no such curve, though single readings can be large; an effect the other way counts as inactive or inconclusive.

Chain of Androgen receptor (Homo sapiens) (P10275 whole entry, looked up): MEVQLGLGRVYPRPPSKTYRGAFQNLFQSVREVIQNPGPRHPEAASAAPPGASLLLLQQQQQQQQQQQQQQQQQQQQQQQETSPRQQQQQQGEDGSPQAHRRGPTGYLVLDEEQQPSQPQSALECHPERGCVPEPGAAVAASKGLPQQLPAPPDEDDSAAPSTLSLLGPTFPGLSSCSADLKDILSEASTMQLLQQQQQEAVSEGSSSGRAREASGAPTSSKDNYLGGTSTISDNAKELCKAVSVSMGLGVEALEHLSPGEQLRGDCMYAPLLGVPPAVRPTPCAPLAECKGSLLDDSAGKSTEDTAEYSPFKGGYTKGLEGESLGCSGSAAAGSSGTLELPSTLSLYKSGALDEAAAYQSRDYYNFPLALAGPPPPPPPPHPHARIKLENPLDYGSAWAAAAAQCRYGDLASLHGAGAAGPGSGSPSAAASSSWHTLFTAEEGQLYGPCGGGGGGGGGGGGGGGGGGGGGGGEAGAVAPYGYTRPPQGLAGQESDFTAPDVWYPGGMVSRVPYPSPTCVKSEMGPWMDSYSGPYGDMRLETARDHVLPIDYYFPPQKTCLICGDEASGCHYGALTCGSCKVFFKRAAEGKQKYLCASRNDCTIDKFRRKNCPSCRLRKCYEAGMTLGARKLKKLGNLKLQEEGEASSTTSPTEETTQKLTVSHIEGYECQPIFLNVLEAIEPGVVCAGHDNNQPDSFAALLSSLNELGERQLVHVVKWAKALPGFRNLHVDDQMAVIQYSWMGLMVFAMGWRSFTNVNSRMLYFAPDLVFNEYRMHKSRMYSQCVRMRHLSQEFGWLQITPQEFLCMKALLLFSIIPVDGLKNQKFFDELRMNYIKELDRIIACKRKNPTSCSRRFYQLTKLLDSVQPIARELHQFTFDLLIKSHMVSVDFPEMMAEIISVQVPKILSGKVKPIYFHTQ
Chain of Estrogen receptor beta (Homo sapiens) (Q92731 whole entry, looked up): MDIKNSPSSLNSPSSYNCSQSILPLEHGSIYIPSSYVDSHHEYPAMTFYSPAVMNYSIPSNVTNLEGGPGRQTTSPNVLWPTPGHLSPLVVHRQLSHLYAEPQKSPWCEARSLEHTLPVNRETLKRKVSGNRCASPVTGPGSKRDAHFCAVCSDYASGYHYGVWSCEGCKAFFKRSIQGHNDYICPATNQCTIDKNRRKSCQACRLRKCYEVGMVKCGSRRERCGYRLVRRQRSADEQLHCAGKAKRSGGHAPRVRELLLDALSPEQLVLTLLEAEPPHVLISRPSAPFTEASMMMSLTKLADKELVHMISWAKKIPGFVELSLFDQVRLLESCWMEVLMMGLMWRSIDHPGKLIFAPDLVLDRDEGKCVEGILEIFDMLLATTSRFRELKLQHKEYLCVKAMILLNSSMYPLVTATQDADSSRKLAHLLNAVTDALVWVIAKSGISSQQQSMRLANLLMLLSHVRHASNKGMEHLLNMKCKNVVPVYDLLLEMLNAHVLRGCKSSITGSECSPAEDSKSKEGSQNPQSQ
Chain of Estrogen receptor (Homo sapiens) (P03372 whole entry, looked up): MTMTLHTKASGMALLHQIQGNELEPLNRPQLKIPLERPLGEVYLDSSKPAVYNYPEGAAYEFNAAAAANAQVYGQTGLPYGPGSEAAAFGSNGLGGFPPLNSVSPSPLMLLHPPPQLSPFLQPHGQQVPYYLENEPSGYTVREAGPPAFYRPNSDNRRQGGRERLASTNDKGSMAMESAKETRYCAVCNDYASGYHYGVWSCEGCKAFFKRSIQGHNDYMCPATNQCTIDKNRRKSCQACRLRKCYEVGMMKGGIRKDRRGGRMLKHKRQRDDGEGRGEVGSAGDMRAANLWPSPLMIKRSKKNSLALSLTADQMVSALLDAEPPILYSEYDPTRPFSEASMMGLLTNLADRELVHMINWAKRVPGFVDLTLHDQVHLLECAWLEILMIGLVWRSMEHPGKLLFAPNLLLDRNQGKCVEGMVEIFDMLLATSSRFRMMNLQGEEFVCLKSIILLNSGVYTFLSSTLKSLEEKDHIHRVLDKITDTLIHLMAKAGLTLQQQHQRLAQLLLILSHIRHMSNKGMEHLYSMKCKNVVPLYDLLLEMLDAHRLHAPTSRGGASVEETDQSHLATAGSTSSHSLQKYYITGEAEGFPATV

On to `Cc1ccc(S(=O)(=O)C(I)I)cc1`, for which the Potency in assay [1] was 49 µM (active); in assay [2], 11 µM (active); in [3] it was 12.3 µM (active); in [4] it was 24.5 µM (active); in [5], 43.6 µM (active); in assay [6], 12.3 µM (active). Further, the Potency was 77 µM (active) in assay [7]; 48.6 µM (active) in assay [8]; 15.4 µM (active) in [9]; 6.11 µM (active) in assay [12]; 7.7 µM (active) in assay [13]; 1.22 µM (active) in assay [15]. The Potency result in assay [10], in assay [11] and in [14] was “inactive” throughout.
As for `COCCC(=O)OC`, the Potency result in assay [1], in assay [2], in assay [3], in assay [4], in assay [6] and in assay [16] was “inactive” in each case. Moreover, the Potency entry in assay [7], in assay [8], in assay [9], in assay [10], in [11] and in assay [14] was “inactive” each time.
Consider `N#CCCOCCC#N`, for which the Potency result in [1], in assay [2], in [3], in assay [4], in assay [5] and in assay [6] was “inactive” in each case. Besides, the Potency result in assay [16], in assay [8], in assay [9], in assay [10], in assay [11] and in assay [12] was “inactive” each time. Moreover, the Potency entry in assay [13], in assay [14] and in assay [18] was “inactive” throughout. In assay [17], the call was inactive.
`COc1cc(OC)nc(NC(=O)NS(=O)(=O)Nc2ccccc2C(=O)N(C)C)n1`: the Potency entry in [1], in assay [2], in [3], in assay [4], in [5] and in [6] was “inactive” in each case. Moreover, the Potency result in [16], in [8], in [19], in assay [10], in assay [11] and in assay [12] was “inactive” each time. Besides, the Potency entry in assay [13], in assay [14] and in [18] was “inactive” each time. In addition, the molecule was classed as inactive in assay [17].
`CCOC=C(C(=O)OCC)C(=O)OCC`: the Potency result in assay [1], in [2], in [3], in assay [4], in assay [6] and in assay [16] was “inactive” in each case. The Potency entry in assay [7], in assay [8], in assay [9], in [19], in [10] and in assay [11] was “inactive” in each case. Besides, the Potency result in assay [12], in [13], in assay [14], in assay [15] and in assay [18] was “inactive” in each case.
Consider `c1ccc2cc3c4ccccc4c4ccccc4c3cc2c1`, for which the Potency entry in assay [1], in assay [2], in assay [3], in assay [4], in assay [5] and in [6] was “inactive” each time. In addition, the Potency entry in assay [16], in assay [7], in [8], in assay [10], in [12] and in [13] was “inactive” each time. Besides, the Potency result in assay [14], in assay [15] and in [18] was “inactive” in each case. For the same molecule, in assay [17], the molecule was called inactive.
As to `c1ccc(-c2ccccc2-c2ccccc2)cc1`, the Potency entry in assay [1], in [2], in assay [3], in assay [4], in assay [5] and in assay [6] was “inactive” each time. For the same molecule, the Potency entry in assay [16], in assay [8], in [10], in [11] and in assay [14] was “inactive” each time. Further, the Potency in [13] is 43.3 µM (active); in [15] it was 15.4 µM (active).
Consider `Cc1ccc2sc3cccc(C)c3c2c1`, for which the Potency result in assay [1], in [2], in assay [3], in assay [4], in assay [6] and in assay [16] was “inactive” in each case. Moreover, the Potency entry in assay [7], in assay [8], in assay [19], in [10], in assay [11] and in [12] was “inactive” throughout. Besides, the Potency result in assay [13], in [14] and in assay [18] was “inactive” throughout. Besides, the Potency in assay [9] was 8.63 µM (active). Moreover, in assay [17], the outcome was inactive.
